# Most compounds without a hit are left out; they make up all but 5.5% or so of the library.
# a7 integrin act – qHTS for Activators of Integrin-Mediated Alleviation for Muscular Dystrophy; alpha7betagal myoblasts, beta-gal FDG fluorescence, 48 h; Potency, µM (top dose mostly 38.3 µM), for inactives: top-dose activation, actives largely listed as activators; hit rate 0.064% among 350,000;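 also: 100% = response of the positive control SU9516; nearly all actives have a fitted effect of over 60% in size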
#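 Alpha7betagal+/- myoblasts (passage 13) were plated 16-24 hr, then exposed to compounds (1:260 dilution of DMSO stock) for 48 hours at 37C. After MPER lysis, β-galactosidase reporter activity was read as FDG fluorescence (ex 480/em 540) after 30 minutes.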
# Mito fusion act – qHTS Assay for Small Molecule Inhibitors of Mitochondrial Division or Activators of Mitochondrial Fusion; hit rate 0.23% among 320,000; Potency, µM (doses to about 46.1 µM), inactives show at the top dose growth rescue (activation), hits mostly activators; S. cerevisiae fusion-defective mutant growth rescue, CellTiterGlo 48 h; AID 485298, 2010; also: % of control where 0% means no effect; nearly all actives have a fitted effect of over 45% in size
#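 Read-out: ATP-based luminescence (CellTiterGlo, 10 min ambient) reporting growth of fusion-defective ts yeast after 48 hours at 37C on glycerol/ethanol YPEG medium in the presence of compound.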
# RORgamma inh – qHTS for inhibitors of ROR gamma transcriptional activity; Nuclear receptor ROR-gamma (Mus musculus), P51450; Drosophila S2 Gal4-RORgamma UAS-luciferase reporter, 20 h; Potency, µM (series often up to 53.6 µM), without a hit: at the highest dose activity change, negative = inhibition, most hits filed as inhibitors; hit rate 5.4% among 310,000; AID 2551, 2010; also: % is scaled to controls: 0 for no effect and ±100 for the full control effect; nearly all actives have a fitted effect of over 60% in size
# Target sequence (P51450 whole entry, looked up, the tested form may be a part): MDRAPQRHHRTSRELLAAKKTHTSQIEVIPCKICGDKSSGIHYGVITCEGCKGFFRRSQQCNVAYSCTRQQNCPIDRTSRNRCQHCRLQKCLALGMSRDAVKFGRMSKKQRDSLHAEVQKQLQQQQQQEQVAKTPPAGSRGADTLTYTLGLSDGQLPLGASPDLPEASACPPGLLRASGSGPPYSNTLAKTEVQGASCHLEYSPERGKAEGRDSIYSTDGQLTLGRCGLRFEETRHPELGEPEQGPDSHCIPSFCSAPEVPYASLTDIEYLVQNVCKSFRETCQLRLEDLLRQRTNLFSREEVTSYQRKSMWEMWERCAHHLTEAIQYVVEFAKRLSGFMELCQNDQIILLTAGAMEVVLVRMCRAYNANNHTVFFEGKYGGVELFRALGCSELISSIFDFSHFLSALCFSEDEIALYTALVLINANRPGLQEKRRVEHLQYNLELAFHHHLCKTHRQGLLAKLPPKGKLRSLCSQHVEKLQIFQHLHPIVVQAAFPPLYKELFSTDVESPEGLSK
#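 ROR gamma transcriptional activity was tracked as Gal4-UAS luciferase output in stably transfected Drosophila Schneider cells, with compound added 1 hr before 700 uM copper sulfate induction and a 20 hr ambient-temperature incubation.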
# Gal4-VP16 FLuc – VP16 counterscreen qHTS for inhibitors of ROR gamma transcriptional activity; Drosophila S2 Gal4-VP16 UAS-luciferase, luminescence, 20 h; Potency, µM (highest dose often 53.6 µM), for the others: top-dose activity, negative = inhibition, usual class: inhibitors; hit rate 3.5% among 310,000; AID 2546, 2010;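 also: Gal4-VP16 expression switched on by copper sulfate through the metallothionein promoter; % is scaled to controls: 0 for no effect and ±100 for the full control effect; nearly all actives have a fitted effect of over 50% in size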
# Chronic BCR inh – qHTS Assay to Find Inhibitors of Chronic Active B-Cell Receptor Signaling; hit rate 0.05% among 340,000; ABC-DLBCL IkBa-CBG/CBR reporter, luminescence ratio, 4 h; Potency, µM (highest dose often 46.1 µM), for the others: top-dose activity change, negative = inhibition, actives largely listed as inhibitors; active = well fitted inhibition curve with a large enough effect in the signal ratio, with a control signal flat, not every such curve was filed as active; inconclusive = small, poorly fitted or top-dose-only effect, or effect the other way, or a change in a side signal; the % refers to the signal ratio;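 also: plate controls were basal doxycycline-induced cells for no effect and cells given 10 µM MG132 for full effect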
#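 Cell line TMD8 (human ABC DLBCL), stably expressing tet-inducible CBG68-IkBa fusion and CBR; IMDM/0.5% FBS; cpd up to 46 uM; dox induction, 4 h, 37C/5% CO2; dual luminescence; green/red ratio; MG132 control.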
# uPA generation – qHTS for Inhibitors of Cell Surface uPA Generation | AID 540303, 2011 | cell surface uPA generation assay, qHTS | Potency, µM (titrated, usually from 38.3 µM), for inactives: top-dose activity change, negative = inhibition, actives largely listed as inhibitors | hit rate 0.31% among 330,000; active = well fitted inhibition curve with a large enough effect; inconclusive = small, poorly fitted or top-dose-only effect; inactive = no such curve, though single readings can be large or run the other way; tested in mouse RAW 264.7 cells; also: % is scaled to controls: 0 for no effect and ±100 for the full control effect; nearly all actives have a fitted effect of over 55% in size
# Starred values were filed as active, the others as inactive; ? = inconclusive; . = no result shown. Unless noted, calls follow the shape of the dose curve; as a rule, active = well fitted curve in the direction sought with a large enough effect; inconclusive = small, poorly fitted or top-dose-only effect, or another doubt; inactive = no such curve, though single readings can be large; an effect the other way counts as inactive or inconclusive. Potency is read from the fitted curve at half-maximal effect.
SMILES,a7 integrin act,Mito fusion act,RORgamma inh,Gal4-VP16 FLuc,Chronic BCR inh,uPA generation
Cn1c(=O)c(C(=S)NC(=O)C2CC2)c(N)n(Cc2ccccc2)c1=O,.,21.5%,1.26µM*,1µM*,-4.7%,.
Cc1ccc(S(=O)(=O)NCc2ccccc2)cc1C(=O)NCc1ccncc1,-6.0%,.,.,.,.,.
CC(C)(C)c1ccc(Cn2c(=O)cnc3ccccc32)cc1,-2.6%,11.5%,22.4µM*,?,?,-14.3%
COc1cccc2c3c(c(C)nc12)CC(CO)O3 (centres undefined),.,.,-0.3%,0.7%,.,.
Nc1nc(CC(=O)O)cs1,.,.,-7.0%,-2.2%,.,.
Cn1nnc(NC(=S)NC(=O)c2ccc(-c3ccc(Br)cc3)o2)n1,15.0%,1.0%,0.708µM*,5.01µM*,?,-2.2%
O=[N+]([O-])c1ccc(/C=N\NS(=O)(=O)c2ccc(F)cc2)o1,-23.1%,-9.0%,?,14.1µM*,-3.2%,8.91µM*
CCc1n[nH]c(=S)n1/N=C/c1cccc2ccccc12,20.9%,-14.0%,7.08µM*,7.94µM*,?,-3.7%
Cn1ncc(SCc2ccccc2)c(Cl)c1=O,-66.5%,-7.7%,?,15.8µM*,-2.2%,-13.7%
O=C(Cc1ccccc1)Nc1ccc(N2CCCCC2)cc1,0.4%,3.5%,-11.6%,-13.5%,-9.3%,?
O=C(NC(=S)Nc1cccc(NC(=O)c2ccccc2Cl)c1)c1cccs1,0.0%,-0.5%,11.2µM*,?,?,-5.6%
Cc1ccc(OCC(O)CN2CCC(Cc3ccccc3)CC2)c(C)c1 (centres undefined),-51.2%,-13.7%,-15.2%,-0.5%,-13.0%,-6.6%
Cc1cccc(C(=O)O/N=C(\N)Cc2cccc3ccccc23)c1,7.2%,-1.4%,?,11.2µM*,0.4%,-4.0%
COC(=O)N/N=C(\C)c1ccc(OC(F)F)cc1,11.9%,-3.8%,6.1%,-14.7%,0.5%,.
COc1cc2c(cc1OC)CN(C(=S)Nc1ccc(Cl)cc1)CC2,22.2%,-2.1%,?,-15.5%,-0.7%,-20.9%
COCC(=O)N/N=C\c1ccccc1OC/C=C/c1ccccc1,-17.8%,-1.7%,-4.2%,-16.6%,9.0%,?
O=C(CCCOc1ccc(Cl)cc1Cl)N/N=C/c1ccccc1O,-6.9%,6.4%,8.91µM*,-82.7%,-25.7%,-9.2%
CC(=O)Nc1cc(C(F)(F)F)ccc1Oc1cccc(Br)c1,-30.5%,0.4%,?,12.6µM*,24.4%,-8.6%
COc1ccc(CCNc2nc3ccccc3n3nnnc23)cc1OC,0.0%,2.1%,1.0%,0.6%,?,0.9%
OC[C@@H](O)C(O)[C@H](O)[C@@H](O)CO (some centres undefined),.,.,8.5%,-9.5%,.,.
Cc1ccc(S(=O)(=O)/N=C2/C=C(C3C(=O)CC(C)(C)CC3=O)C(=O)c3ccccc32)cc1,-9.6%,2.4%,11.2µM*,?,?,-10.0%
O=C(CSc1nnnn1C1CCCCC1)Nc1ccccc1F,24.3%,6.5%,28.0%,-22.9%,-11.4%,7.6%
O=C(Nc1ccc(N2CCCC2)c(Cl)c1)c1cccs1,-6.8%,11.6%,10.5%,-24.8%,?,-6.7%
COC(=O)c1ccc(Cn2c(O)c(N=NC(N)=S)c3ccccc32)o1,20.6%,8.5%,1.12µM*,12.6µM*,?,-12.9%
Cc1ccc(CN=Cc2[nH]c3ccc(Br)c(Cl)c3c2O)cc1,-52.9%,5.9%,12.6µM*,?,0.5%,-1.9%
CC1(C)CC2CC(C)(CN2C(=S)NC(=O)c2ccccc2Cl)C1 (centres undefined),-0.3%,18.4%,1.26µM*,1µM*,-6.6%,0.1%
COc1ccc(Cl)cc1NC(=S)Nc1ccc(Cl)cn1,-27.1%,-3.3%,1.26µM*,?,-3.8%,-11.5%

# Source: PubChem (National Center for Advancing Translational Sciences (NCATS))
